Bioassay records as filed in PubChem.
PfHsp40 yeast: rescue of PfHsp40-mediated yeast toxicity | growth rescue, % at 12.5 µM | actives 0.68% (n = 340,000) | S. cerevisiae expressing PfHsp40, growth rescue, ATP luminescence; in the data active = growth rescue above about 28%, passing the limit was not always enough;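 note: yeast W303a lacking pdr1 and pdr3 grown in galactose medium; growth measured after three days at 30 °C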
PrPC TRFRET: reduces human prion protein on the cell surface; P04156; actives 0.43% (n = 370,000); inhibition, % at 13.8 µM; cell surface PrPC, TR-FRET read-out; in the data active = inhibition above about 24%; note: 0% = median of the test wells and 100% = reference compound wells
Yp Topo-I inh: inhibitors of Yersinia pestis topoisomerase I. actives 0.064% (n = 360,000). activity, % at 10 µM. Y. pestis Topo-I cleavage product accumulation, plate reader. AID 504884; in the data active = activity above about 50%, passing the limit was not always enough
CCHF vOTU inh-1: blocks the CCHF virus ovarian tumor domain protease. AID 651958. CCHFV vOTU protease, Pep-AMC fluorescence. inhibition, % at 11.5 µM. actives 0.55% (n = 370,000); note: 0% = vehicle wells with enzyme and 100% = no enzyme wells
BJeLR viability: kills HRASV12-expressing BJeLR cells | BJeLR (HRASV12) viability, CellTiter-Glo ATP luminescence, 48 h | inhibition, % (concentration not given with the values) | actives 0.17% (n = 300,000) | AID 1554; in the data active = inhibition above about 50%
PrP UTR inh: inhibition of PrP 5' UTR reporter expression | inhibition, % (no concentration beside the values) | AID 488862 | cell-based PrP 5' UTR mRNA reporter, plate reader | actives 0.35% (n = 340,000); in the data active = inhibition above about 52%; note: 0 = median of the neutral control wells
CCHF vOTU inh-2: CCHFV vOTU protease inhibition, confirmation. Recombinant CCHFV vOTU, Pep-AMC fluorescence. actives 17% (n = 1,900). shares compounds with CCHF vOTU inh-1. AID 686976. inhibition, % at 11.5 µM
* = called active by the depositor; x = not tested or not shown. A selection: hits, their analogues and other compounds. The true share with any hit is near 2%. Cut-off read from the data, not from the text of the source, unless noted: active = inhibition above about 30%; inactive = the rest.

SMILES | PfHsp40 yeast | PrPC TRFRET | Yp Topo-I inh | CCHF vOTU inh-1 | BJeLR viability | PrP UTR inh | CCHF vOTU inh-2
COc1ccc(CCNC(=O)CSc2nc(N)c(C#N)c(-c3cccs3)c2C#N)cc1OC | 0 | -3 | 0 | 32* | 5 | -13 | -4
CCN(C(=O)CSc1nnc(SC(C)C)s1)C1CCS(=O)(=O)C1 (stereo not given) | -1 | 5 | 5 | 37* | x | -11 | -11
CC(C)NC(=O)CC(c1ccccc1)c1cc(Br)ccc1O (stereo not given) | 1 | x | 0 | x | -9 | -22 | x
CN(CC(=O)Nc1ccc(F)cc1)C(=O)COC(=O)c1ccccc1 | -3 | 5 | 3 | 30* | 0 | -19 | -2
CCCCCCSC1=C(C#N)C(=O)NC2(CCCCC2)S1 | 4 | 11 | 3 | 35* | 3 | -26 | -3
COCCn1c(SCC(=O)NN2C(=O)NC(C)(c3ccccc3)C2=O)nnc1-c1ccncc1 (stereo not given) | -1 | -9 | 2 | 35* | x | -29 | -21
COc1ccccc1/C=N/NC(=O)c1ccc(=O)n(C)c1 | -1 | -4 | -5 | 31* | -14 | -20 | -5
COc1ccc(OCC(=O)Nc2ccc(NC(=O)c3cccs3)c(OC)c2)cc1 | 0 | 0 | 3 | 4 | -6 | -16 | x
O=C(Nc1ccccc1SC(=O)c1ccccc1)c1ccccc1 | x | 5 | 16 | -3 | x | x | x
Cc1cc(C)cc(NC(=O)CN(C)CC(=O)N(CC(C)C)c2c(N)n(CC(C)C)c(=O)[nH]c2=O)c1 | 0 | 4 | -2 | 35* | x | -21 | -27
S=c1nc(COc2ccccc2)[nH]c2ccccc12 | 0 | 14 | -3 | 2 | -6 | -19 | x
CCOC(=O)c1c(CSC(=N)N)n(-c2ccc(C)cc2)c2cc(Br)c(OC(C)=O)cc12 | 1 | 10 | -15 | 46* | 84* | -34 | -2
Cc1ccc2c(c1)COc1c3ccc(C(=O)N4CCCCC4)cc3nn1-2 | 0 | -7 | 23 | -4 | 23 | -30 | x
C[C@H]1O[C@@H](n2c3ccc(Cl)cc3c3ccc4c5cc(Cl)ccc5[nH]c4c32)[C@H](O)[C@H](O)[C@H]1O | x | 0 | x | 18 | x | x | x
COC(=O)C1=C(C)N(Cc2cccc(C(F)(F)F)c2)C(=NCC2CC2)NC1c1ccccc1C(F)(F)F (stereo not given) | x | -9 | x | 24 | x | x | x
CC1OC(Nc2cccc3ccccc23)C(O)C(O)C1O (stereo not given) | 0 | -16 | 9 | 65* | -2 | -7 | -34
OC(c1ccccc1)(c1ccccc1)C1CCN(CCCOc2ccc(C(F)(F)F)cc2)CC1 | x | -1 | x | 24 | x | x | x
COC1=C(Nc2ccc(C)cc2)C(=O)c2ccccc2C1=O | 2 | -2 | 3 | 55* | -9 | -40 | -9
COc1cc(NC(=O)C2CC(c3c(F)cccc3Cl)=NO2)c(OC)cc1Cl (stereo not given) | 1 | -7 | 10 | 1 | -7 | -7 | x
Cc1csc2nc3cc(C(N)=O)ccc3c(=O)n12 | 0 | -1 | 0 | -54 | -1 | -38 | x
COC(=O)[C@]12C[C@H](CC(=O)NCc3cccc4ccccc34)C(=O)N(Cc3ccco3)C1=C[C@H](COCc1ccccc1)O[C@@H]2C | x | 7 | x | 17 | x | x | x
COc1ccc(CC(=O)N2CCN(C(=O)c3ccc4nc(C)n(C5CCCC5)c4c3)CC2)cc1 | x | -3 | x | -7 | x | x | x
O=C1C(N2CCOCC2)=C(n2nnc3ccccc32)C(=O)c2ccccc21 | 0 | -11 | -13 | 104* | 41 | -18 | 98*
CN1c2ccccc2C(C)(C)C12C=Cc1cc(O)ccc1O2 (stereo not given) | 4 | 5 | 1 | 8 | -1 | -16 | x
CCOC(=O)C1=C(C(=O)OCC)C2N(Cc3ccccc3)c3ccccc3[C@@]23C[C@@H](C(=O)OC)N(S(=O)(=O)c2ccc(C(F)(F)F)cc2)C3=N1 (stereo not given in full) | x | 6 | x | 16 | x | x | x
SMILES | PfHsp40 yeast | PrPC TRFRET | Yp Topo-I inh | CCHF vOTU inh-1 | BJeLR viability | PrP UTR inh | CCHF vOTU inh-2
CCOC(=O)c1c(C)oc2c1cc(NS(=O)(=O)c1ccc(C(=O)O)cc1)c1ccccc12 | 1 | 1 | 5 | 45* | -12 | -7 | 4
O=C(Nc1cccc2ccccc12)C1CCN(C(=O)NCc2ccccc2)CC1 | 1 | -3 | 9 | 35* | -6 | -23 | 4
Cc1ccc(NC2=C(N3CCCCC3)C(=O)c3ccccc3C2=O)cc1 | 3 | -8 | -6 | 96* | 8 | -35 | 85*
CCN(CC)CCCNC1=C(Cl)C(=O)c2ccccc2C1=O | -2 | -51 | -11 | 56* | -2 | -5 | 56*
Cc1ccc([C@H]2C(C(=O)O)=CC[C@@H](c3ccc(C(C)C)cc3)N2S(=O)(=O)c2ccc(C)cc2)cc1 | 8 | 4 | 27 | 38* | x | -9 | 19
c1ccc(N(c2ccccc2)c2nc(N3CCCC3)nc(-n3ccnc3)n2)cc1 | 0 | -3 | 0 | -9 | -15 | -14 | x
Cc1ccc(NC2=C/C(=N/S(=O)(=O)c3cccs3)c3ccccc3C2=O)cc1C | -1 | 7 | 5 | 1 | -2 | -12 | x
O=C(NCC1CCCCC1)c1cc2ccccc2cc1O | 0 | -1 | -6 | 2 | 3 | -52 | x
COc1cccc(/C=N/Nc2nnc(C)n2N)c1OCc1ccccc1Cl | -2 | -1 | 16 | 75* | 5 | -20 | -7
C=CCC[C@H](Cc1ccc(F)cc1)C(=O)OC[C@@H](Cc1c[nH]c2ccccc12)NC(=O)[C@@H](CC=C)CC(=O)N(CCO)Cc1ccccc1 | 0 | 6 | 38 | 32* | x | 4 | 8
CC1CCc2cc(F)cc3c(=O)c(C(=O)O)cn1c23 (stereo not given) | -2 | 3 | -2 | 32* | 1 | 0 | -9
Cc1cccc(C(=O)NC(=S)Nc2ccccc2C(=O)O)c1 | 1 | -1 | 11 | -1 | 0 | -24 | x
Cc1ccccc1S(=O)(=O)N1[C@@H](c2ccc(Cl)cc2)C(C(=O)O)=CC[C@H]1c1ccc(Cl)cc1 | 4 | 6 | 11 | 32* | x | -16 | 7
Cc1ccccc1NC1=C/C(=N\S(=O)(=O)c2cccs2)c2ccccc2C1=O | -1 | -4 | 4 | 101* | 1 | -70 | 98*
CN(C)C(=O)N1CCN(C(=O)[C@H]2O[C@@H](n3ccc(N)nc3=O)[C@H](O)[C@@H]2O)CC1 | x | 4 | x | -12 | x | x | x
O=C(OCc1ccccc1)[C@H](Cc1ccccc1)NC(=O)[C@@H]1CC=C[C@@H]2CCN(Cc3ccc(Cl)cc3)C(=O)[C@@H]21 | x | -1 | x | x | x | x | x
COc1ccc(NC(=O)C2CCCN(S(=O)(=O)c3ccc4[nH]c(=O)ccc4c3)C2)cc1 (stereo not given) | 0 | -11 | 12 | 9 | -9 | -7 | x
Cc1ccccc1CN1[C@@H](C)[C@H](c2ccccc2)Oc2cccc(NCCc3ccccc3)c2S1(=O)=O | x | 6 | x | 18 | x | x | x
CC1(Cc2ccccc2OC(F)(F)F)C(=O)Nc2ccc(-c3ccsc3)cc21 (stereo not given) | x | 10 | 14 | 35* | x | x | -10
Oc1cc(NCc2ccc(F)cc2)cc2cccnc12 | 12 | 4 | -8 | 18 | x | -25 | x
